Bioassay records as filed in PubChem BioAssay.
The list is not random: actives were taken first. Their share in the collection is about 3%.
FBPA coupling cs: qHTS Assay for Inhibitors of Fructose-1,6-bisphosphate Aldolase from Giardia Lamblia: Coupling assay counterscreen. coupling enzyme system counterscreen, AmpLite Red fluorescence. activity change, negative = inhibition, % at 58.2 µM, hits read low. 0.67% of 290,000 active; in the data active means activity change below about -30%
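Final compound at 57.5 uM, incubated 10 min at RT with coupling enzyme reagent (glyceraldehyde-3-phosphate), then 20 min with substrate and AmpLite Red detection. Fluorescence read at 525/598 nm; tests interference with the coupling assay, not aldolase inhibition.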
Tau fluor cs: Counterscreen qHTS for Inhibitors of Tau Fibril Formation, Fluorescence Polarization. tau K18 P301L Alexa594 fluorescence, heparin fibrillization. Potency, µM (highest dose often 57.7 µM). 0.93% of 280,000 active. AID 1463, 2008; further: nearly all actives have a fitted effect of over 55% in size
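Human tau K18 P301L (15 uM unlabeled, 0.24 uM Alexa 594-labeled) in 100 mM sodium acetate pH 7 with 20 uM heparin, 6 hr at 37 C. ThT 30 uM added, 1 hr ambient; Alexa 594 FP and total fluorescence read at 555/632 nm.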
Tau FP inhib: qHTS for Inhibitors of Tau Fibril Formation, Fluorescence Polarization | Microtubule-associated protein tau (Homo sapiens), P10636 | Potency, µM (series often up to 57.7 µM), actives largely listed as inhibitors | K18 P301L tau heparin fibrillization, Alexa594 FP, 6 h | AID 1468, 2008 | 0.39% of 280,000 active; further: nearly all actives have a fitted effect of over 55% in size
Target sequence (P10636 561-689 P618L limits assumed): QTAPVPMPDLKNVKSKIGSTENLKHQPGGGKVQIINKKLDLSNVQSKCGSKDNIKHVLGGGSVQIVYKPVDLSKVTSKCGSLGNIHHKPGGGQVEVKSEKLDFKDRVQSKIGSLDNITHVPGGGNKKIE
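Compound effects on tau fibrillization are measured by Alexa 594 fluorescence polarization (ex 555, em 632 nm). K18 P301L tau is used at 15 uM with 0.24 uM labeled tracer, and 20 uM heparin induces aggregation over 6 hr at 37 C.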
JMJD2E inh: qHTS Assay for Inhibitors of Human Jumonji Domain Containing 2E (JMJD2E); Lysine-specific demethylase 4E (Homo sapiens), B2RXH2; JMJD2E catalytic domain, FDH-coupled NADH fluorescence (FDH is formaldehyde dehydrogenase); Potency, µM (doses to about 57.1 µM), most hits filed as inhibitors; 1.6% of 230,000 active; AID 2147, 2009; active means well fitted inhibition curve with a large enough effect, not every such curve was filed as active; inconclusive means small, poorly fitted or top-dose-only effect, or another doubt; inactive means no such curve, though single readings can be large or run the other way; further: nearly all actives have a fitted effect of over 50% in size
Target sequence (B2RXH2 1-337 limits assumed): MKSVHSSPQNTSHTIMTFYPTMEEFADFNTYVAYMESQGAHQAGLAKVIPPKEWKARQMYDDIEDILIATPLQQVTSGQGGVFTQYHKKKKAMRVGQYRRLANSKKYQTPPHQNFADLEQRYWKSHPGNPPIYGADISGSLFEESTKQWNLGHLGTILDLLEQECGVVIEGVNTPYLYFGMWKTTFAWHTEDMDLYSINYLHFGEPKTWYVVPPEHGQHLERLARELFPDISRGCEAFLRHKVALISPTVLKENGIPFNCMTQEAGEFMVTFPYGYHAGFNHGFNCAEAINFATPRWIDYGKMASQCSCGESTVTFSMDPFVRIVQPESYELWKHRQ
Tau fibril ThT: qHTS for Inhibitors of Tau Fibril Formation, Thioflavin T Binding; AID 1460, 2008; 2.1% of 270,000 active; Potency, µM (top dose mostly 57.4 µM), hits mostly inhibitors; recombinant tau K18 P301L, heparin-induced fibrillization, ThT fluorescence; further: nearly all actives have a fitted effect of over 55% in size
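Fibril formation assay: tau K18 P301L at 15 uM with trace Alexa 594 label, heparin inducer 20 uM, pH 7 sodium acetate buffer, 37 C for 6 hr; endpoint ThT signal.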
Each line names hits and unclear results; the compound was inactive in the other large screens; [ ] = remark or other dose. Unless noted, the call rests on the fitted dose curve; in most records, active means well fitted curve in the direction sought with a large enough effect; inconclusive means small, poorly fitted or top-dose-only effect, or another doubt; inactive means no such curve, though single readings can be large; an effect the other way counts as inactive or inconclusive.

CC(C)[C@@]1(NC(=O)[C@@H]2C[C@@H]3c4cccc5[nH]cc(c45)C[C@H]3N(C)C2)O[C@@]2(O)[C@@H]3CCCN3C(=O)[C@H](Cc3ccccc3)N2C1=O	Tau fluor cs 2.8µM[quencher], Tau FP inhib inconclusive, JMJD2E inh inconclusive, Tau fibril ThT inconclusive
NC(N)=Nc1ccc2[nH]c3c(c2c1)C[C@@]1(O)[C@H]2Cc4ccc(O)c5c4[C@@]1(CCN2CC1CC1)[C@H]3O5	JMJD2E inh 10µM (no result: FBPA coupling cs)
c1cc2cc(c1)C[n+]1ccc(c3ccccc31)NCc1ccc(cc1)CNc1cc[n+](c3ccccc13)C2	Tau FP inhib inconclusive, JMJD2E inh 18µM, Tau fibril ThT inconclusive
CN1C[C@H](C(=O)N[C@@]2(C)O[C@@]3(O)C4CCCN4C(=O)C(Cc4ccccc4)N3C2=O)C[C@H]2c3cccc4[nH]cc(c34)C[C@H]21 (some centres undefined)	Tau fluor cs inconclusive
COc1cc(C(=O)NCCSc2c(-c3ccccc3)[nH]c3ccccc23)cc(OC)c1OC	Tau fluor cs 8.9µM[quencher] (no result: FBPA coupling cs, JMJD2E inh)
O=C1CC(N2CC=C(c3ccc(F)cc3)CC2)C(=O)N1c1ccc(F)cc1 (centres undefined)	Tau fluor cs inconclusive, Tau FP inhib inconclusive, JMJD2E inh inconclusive, Tau fibril ThT 32µM (no result: FBPA coupling cs)
CC(C)=CCCC1(C)C=Cc2c(O)c3c(c(CC=C(C)C)c2O1)OC12C(=CC4CC1C(C)(C)OC2(C/C=C(/C)C(=O)O)C4O)C3=O (centres undefined)	Tau FP inhib inconclusive, Tau fibril ThT 18µM
Cc1ccccc1C(=O)Nc1sc2c(c1C(=O)O)CCC(C(C)(C)C)C2 (centres undefined)	Tau fluor cs inconclusive, Tau fibril ThT 20µM (no result: FBPA coupling cs, JMJD2E inh)
CCOC(=O)c1ccc(N2C(=O)CC(N3CC=C(c4ccc(F)cc4)CC3)C2=O)cc1 (centres undefined)	JMJD2E inh 14µM, Tau fibril ThT inconclusive
O=C(N/N=C/c1c(O)n(CCc2ccc(F)cc2)c(=O)[nH]c1=O)c1ccncc1	JMJD2E inh inconclusive, Tau fibril ThT inconclusive
C=C1C(O)C2OC3(CCC(/C=C/C(C)C4CC(C)=CC5(OC(CC(C)(O)C(=O)O)CCC5O)O4)O3)CCC2OC1C(O)CC(C)C1OC2(CCCCO2)CCC1C (centres undefined)	Tau FP inhib inconclusive (no result: JMJD2E inh)
Cc1cnc2c(C(=O)O)c(Cl)ccc2c1	none (no result: Tau fluor cs, Tau FP inhib, JMJD2E inh, Tau fibril ThT)
c1ccc2c(c1)c1cc[n+]2CCCCC[n+]2ccc(c3ccccc32)NCCCCCN1	none (no result: Tau fluor cs, Tau FP inhib, JMJD2E inh, Tau fibril ThT)
CC(C)=CCCC1(C)C=Cc2c(O)c3c(c(CC=C(C)C)c2O1)OC12C(=CC4CC1C(C)(C)OC2(C/C=C(/C)C(=O)O)C4=O)C3=O (centres undefined)	Tau FP inhib inconclusive, JMJD2E inh inconclusive, Tau fibril ThT 22µM
O=C(N/N=C/c1c(O)n(CCc2ccc(F)cc2)c(=O)[nH]c1=O)c1ccccc1	JMJD2E inh 20µM (no result: Tau fibril ThT)
O=C(N/N=C/c1c(O)n(-c2cccc3ccccc23)c(=O)[nH]c1=O)c1ccncc1	JMJD2E inh 13µM
Oc1ccc2c3c1O[C@H]1c4[nH]c5c(c4C[C@@]4(O)[C@@H](C2)N(CC2CC2)CC[C@]314)C[C@]1(O)[C@H]2Cc3ccc(O)c4c3[C@@]1(CCN2CC1CC1)[C@@H]5O4	JMJD2E inh inconclusive, Tau fibril ThT inconclusive
O=C(NCCSc1c(-c2ccc(F)cc2)[nH]c2ccccc12)c1ccc(S(=O)(=O)N2CCOCC2)cc1	Tau fluor cs 4.5µM[quencher] (no result: FBPA coupling cs, JMJD2E inh)
CC(C)[C@@]1(NC(=O)[C@@H]2C[C@@H]3c4cccc5[nH]cc(c45)C[C@H]3N(C)C2)O[C@@]2(O)C3CCCN3C(=O)[C@H](Cc3ccccc3)N2C1=O (some centres undefined)	Tau fluor cs 7.1µM[quencher], Tau FP inhib inconclusive, Tau fibril ThT inconclusive (no result: FBPA coupling cs)
CC(C)N(Cc1ccccc1)C(=O)CCS(=O)(=O)c1ccc2c(c1)oc(=O)n2C	Tau fibril ThT inconclusive (no result: JMJD2E inh)
